Experimental data as given in the supplement of paper PMC10849652.
About 7,900 targets were measured; listed, in parts, are those with a hit and a random draw of the rest. About 0.6% of all pairs of compound and target were hits. Unmarked numbers belong to inactive results.

How the values were obtained:
Assay in all cases: log2 fold change, soluble protein after heating vs DMSO (PISA); higher = thermal stabilisation; K562 cells, 10 uM, 30 min; active = over 0.2 and 3.5 SD of the protein, either way, in both replicates (recomputed)
[1] = compound: C1=CC=C(C=C1)[C@H](COC2=CC3=C(C=C2)NC(=O)N3)NC(=O)C4=CC=CN(C4=O)CC5=CC(=C(C=C5)F)F
In short: (§1)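 K562 cells at 2×10^6 cells/mL were exposed to 10 μM compound for 30 min, then aliquots were heated for 3 min across 48°C-58°C, pooled, and extracted in PBS containing 0.5% NP-40 at 4°C. The supernatant after 21,000xg for 90 min was taken as soluble protein and measured by TMTpro 16plex LC-MS/MS with channel sums equalised. Thermal stability is reported relative to control samples, with values from duplicates. Fold changes are given on a log2 scale.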

[2] = compound: CC1=C(SC2=C1C(=N[C@H](C3=NN=C(N32)C)CC(=O)N)C4=CC=C(C=C4)Cl)C
In short: as §1

[3] = compound: CC1=C2C(=CC=C1)N=C(N(C2=O)C3=CC=CC=C3C)CN4C=NC5=C(N=CN=C54)N
In short: as §1

[4] = compound: Cc1sc2c(c1C)C(c1ccc(Cl)cc1)=N[C@@H](CC(=O)OC(C)(C)C)c1nnc(C)n1-2
In short: as §1

[5] = compound: c1ccc([C@@H]2C[C@H]2NC2CCNCC2)cc1
In short: as §1

Chain of UniProt Q8IWJ2 (Q8IWJ2 whole entry, looked up): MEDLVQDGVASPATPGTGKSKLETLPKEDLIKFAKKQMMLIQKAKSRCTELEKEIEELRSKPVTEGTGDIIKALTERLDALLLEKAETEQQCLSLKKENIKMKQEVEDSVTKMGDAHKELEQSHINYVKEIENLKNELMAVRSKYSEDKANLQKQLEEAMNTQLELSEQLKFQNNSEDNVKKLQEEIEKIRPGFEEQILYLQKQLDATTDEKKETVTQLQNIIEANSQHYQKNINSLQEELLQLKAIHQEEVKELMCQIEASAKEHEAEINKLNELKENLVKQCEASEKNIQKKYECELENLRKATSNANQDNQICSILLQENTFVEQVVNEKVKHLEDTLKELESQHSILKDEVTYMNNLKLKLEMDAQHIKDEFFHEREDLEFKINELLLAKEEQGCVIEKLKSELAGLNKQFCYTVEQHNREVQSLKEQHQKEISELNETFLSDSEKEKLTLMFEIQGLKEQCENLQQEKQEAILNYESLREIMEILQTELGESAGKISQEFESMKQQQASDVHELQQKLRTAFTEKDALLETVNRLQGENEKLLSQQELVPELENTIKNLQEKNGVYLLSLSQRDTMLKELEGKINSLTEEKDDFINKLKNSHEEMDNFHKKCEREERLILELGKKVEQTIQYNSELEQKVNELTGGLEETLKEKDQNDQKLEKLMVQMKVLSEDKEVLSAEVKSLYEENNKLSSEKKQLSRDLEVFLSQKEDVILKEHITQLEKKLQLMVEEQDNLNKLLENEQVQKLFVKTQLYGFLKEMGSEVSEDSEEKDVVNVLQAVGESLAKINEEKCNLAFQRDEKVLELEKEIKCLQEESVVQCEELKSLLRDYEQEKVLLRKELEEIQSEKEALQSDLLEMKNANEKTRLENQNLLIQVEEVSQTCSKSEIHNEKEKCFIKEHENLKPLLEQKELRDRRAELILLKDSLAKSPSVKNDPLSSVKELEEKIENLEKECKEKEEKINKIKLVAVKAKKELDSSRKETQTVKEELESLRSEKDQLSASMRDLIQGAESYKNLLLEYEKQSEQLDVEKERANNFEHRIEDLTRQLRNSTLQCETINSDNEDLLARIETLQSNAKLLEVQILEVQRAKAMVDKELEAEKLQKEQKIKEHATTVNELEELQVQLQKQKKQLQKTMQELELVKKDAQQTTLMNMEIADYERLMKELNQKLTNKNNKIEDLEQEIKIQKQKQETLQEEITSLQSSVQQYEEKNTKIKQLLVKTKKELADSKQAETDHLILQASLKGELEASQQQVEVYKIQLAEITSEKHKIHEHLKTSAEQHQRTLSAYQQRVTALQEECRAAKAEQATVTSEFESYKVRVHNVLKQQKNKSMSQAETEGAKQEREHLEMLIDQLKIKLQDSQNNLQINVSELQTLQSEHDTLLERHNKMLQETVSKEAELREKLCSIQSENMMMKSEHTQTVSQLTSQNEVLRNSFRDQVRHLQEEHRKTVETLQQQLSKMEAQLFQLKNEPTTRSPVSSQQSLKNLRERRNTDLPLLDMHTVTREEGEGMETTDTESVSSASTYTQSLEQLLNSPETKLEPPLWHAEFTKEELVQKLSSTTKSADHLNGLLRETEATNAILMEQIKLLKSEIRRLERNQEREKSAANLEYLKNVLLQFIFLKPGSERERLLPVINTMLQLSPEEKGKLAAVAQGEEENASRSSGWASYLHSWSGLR
Chain of UniProt P37268 (P37268 whole entry, looked up): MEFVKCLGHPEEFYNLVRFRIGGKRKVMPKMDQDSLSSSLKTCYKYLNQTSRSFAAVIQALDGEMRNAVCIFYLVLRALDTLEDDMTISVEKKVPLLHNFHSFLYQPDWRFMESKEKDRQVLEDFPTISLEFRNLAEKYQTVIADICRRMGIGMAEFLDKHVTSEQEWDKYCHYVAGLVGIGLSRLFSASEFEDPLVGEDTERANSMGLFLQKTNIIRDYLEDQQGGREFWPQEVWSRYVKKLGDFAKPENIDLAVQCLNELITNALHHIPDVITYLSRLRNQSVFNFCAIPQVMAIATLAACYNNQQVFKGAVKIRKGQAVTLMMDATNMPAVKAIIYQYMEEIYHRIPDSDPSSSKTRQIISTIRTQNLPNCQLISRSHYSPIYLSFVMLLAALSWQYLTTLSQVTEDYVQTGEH
Chain of UniProt P09211 (P09211 whole entry, looked up): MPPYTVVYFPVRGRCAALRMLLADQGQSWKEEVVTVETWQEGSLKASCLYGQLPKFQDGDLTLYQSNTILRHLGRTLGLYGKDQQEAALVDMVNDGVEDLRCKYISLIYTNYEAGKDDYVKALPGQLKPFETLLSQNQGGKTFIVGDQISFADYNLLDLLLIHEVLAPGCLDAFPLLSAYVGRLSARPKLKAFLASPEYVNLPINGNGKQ
Chain of UniProt Q16774 (Q16774 whole entry, looked up): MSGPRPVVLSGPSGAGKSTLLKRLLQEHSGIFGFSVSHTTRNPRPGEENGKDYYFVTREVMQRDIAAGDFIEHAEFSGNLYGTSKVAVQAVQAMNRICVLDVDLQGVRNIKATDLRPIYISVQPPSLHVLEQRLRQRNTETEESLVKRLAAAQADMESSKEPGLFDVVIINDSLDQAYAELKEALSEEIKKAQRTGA
Chain of UniProt P16278 (P16278 whole entry, looked up): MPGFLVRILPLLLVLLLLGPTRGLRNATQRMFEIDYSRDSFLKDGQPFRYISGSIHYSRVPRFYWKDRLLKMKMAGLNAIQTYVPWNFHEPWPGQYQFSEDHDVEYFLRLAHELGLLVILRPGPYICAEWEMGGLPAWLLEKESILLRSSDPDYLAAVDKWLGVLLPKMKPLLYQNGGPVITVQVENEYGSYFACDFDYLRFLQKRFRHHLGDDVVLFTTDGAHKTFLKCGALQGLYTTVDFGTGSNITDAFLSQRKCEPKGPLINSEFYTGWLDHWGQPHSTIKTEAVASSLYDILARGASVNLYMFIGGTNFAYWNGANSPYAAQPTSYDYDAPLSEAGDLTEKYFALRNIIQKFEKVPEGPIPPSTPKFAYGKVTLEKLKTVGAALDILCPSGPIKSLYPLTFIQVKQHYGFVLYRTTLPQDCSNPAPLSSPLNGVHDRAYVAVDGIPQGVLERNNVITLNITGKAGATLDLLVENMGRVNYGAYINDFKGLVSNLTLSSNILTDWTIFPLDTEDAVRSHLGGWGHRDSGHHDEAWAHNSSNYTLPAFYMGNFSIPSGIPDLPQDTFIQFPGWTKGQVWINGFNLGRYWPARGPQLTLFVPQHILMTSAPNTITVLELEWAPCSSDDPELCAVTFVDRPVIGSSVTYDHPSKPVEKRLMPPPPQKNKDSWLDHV
Chain of UniProt P55795 (P55795 whole entry, looked up): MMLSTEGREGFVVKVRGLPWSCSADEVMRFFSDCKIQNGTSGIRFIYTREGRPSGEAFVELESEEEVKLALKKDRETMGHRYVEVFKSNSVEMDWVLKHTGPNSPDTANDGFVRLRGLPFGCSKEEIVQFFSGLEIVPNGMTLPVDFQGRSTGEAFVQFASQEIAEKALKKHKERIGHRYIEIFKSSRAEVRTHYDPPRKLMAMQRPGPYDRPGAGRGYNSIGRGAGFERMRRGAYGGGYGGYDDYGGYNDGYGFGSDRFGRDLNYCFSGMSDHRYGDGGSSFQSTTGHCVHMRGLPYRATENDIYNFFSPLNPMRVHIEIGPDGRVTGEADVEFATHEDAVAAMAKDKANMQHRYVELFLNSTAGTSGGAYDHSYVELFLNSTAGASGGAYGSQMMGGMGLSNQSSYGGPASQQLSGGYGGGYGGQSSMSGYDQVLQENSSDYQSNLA
Chain of UniProt P52655 (P52655 whole entry, looked up): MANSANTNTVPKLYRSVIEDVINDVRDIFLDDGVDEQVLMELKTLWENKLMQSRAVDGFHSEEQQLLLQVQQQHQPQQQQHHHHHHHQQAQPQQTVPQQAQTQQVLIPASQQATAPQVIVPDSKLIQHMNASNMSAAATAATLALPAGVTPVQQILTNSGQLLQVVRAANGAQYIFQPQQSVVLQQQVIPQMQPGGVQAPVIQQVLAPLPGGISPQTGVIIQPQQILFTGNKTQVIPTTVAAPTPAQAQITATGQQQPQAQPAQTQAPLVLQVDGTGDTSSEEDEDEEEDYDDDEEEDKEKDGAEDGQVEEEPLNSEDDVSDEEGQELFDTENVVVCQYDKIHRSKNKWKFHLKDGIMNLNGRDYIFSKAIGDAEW
Chain of UniProt Q9BYC5 (Q9BYC5 whole entry, looked up): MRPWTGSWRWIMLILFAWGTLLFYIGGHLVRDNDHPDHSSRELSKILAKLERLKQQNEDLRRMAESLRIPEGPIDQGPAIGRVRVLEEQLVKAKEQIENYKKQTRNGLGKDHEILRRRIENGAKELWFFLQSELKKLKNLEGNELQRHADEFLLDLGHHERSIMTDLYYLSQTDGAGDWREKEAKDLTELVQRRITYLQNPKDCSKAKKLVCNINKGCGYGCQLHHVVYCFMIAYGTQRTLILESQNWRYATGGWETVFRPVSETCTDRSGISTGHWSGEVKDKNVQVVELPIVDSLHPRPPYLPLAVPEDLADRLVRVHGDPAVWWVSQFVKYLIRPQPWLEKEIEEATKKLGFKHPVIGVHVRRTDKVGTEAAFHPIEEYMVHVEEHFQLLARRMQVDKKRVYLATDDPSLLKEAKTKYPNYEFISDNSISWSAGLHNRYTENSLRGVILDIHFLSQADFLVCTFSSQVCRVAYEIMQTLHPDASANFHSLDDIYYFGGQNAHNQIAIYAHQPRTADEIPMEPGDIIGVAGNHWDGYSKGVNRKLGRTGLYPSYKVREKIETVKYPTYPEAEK
Chain of UniProt P02008 (P02008 whole entry, looked up): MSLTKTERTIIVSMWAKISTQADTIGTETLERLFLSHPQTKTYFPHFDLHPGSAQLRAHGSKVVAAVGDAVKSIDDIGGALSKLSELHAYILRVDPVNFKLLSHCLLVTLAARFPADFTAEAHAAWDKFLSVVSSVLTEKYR
Chain of UniProt P60520 (P60520 whole entry, looked up): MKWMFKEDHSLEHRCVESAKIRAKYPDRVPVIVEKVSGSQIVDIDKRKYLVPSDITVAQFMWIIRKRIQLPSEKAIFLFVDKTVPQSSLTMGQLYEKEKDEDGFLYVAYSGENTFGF
Chain of UniProt P05114 (P05114 whole entry, looked up): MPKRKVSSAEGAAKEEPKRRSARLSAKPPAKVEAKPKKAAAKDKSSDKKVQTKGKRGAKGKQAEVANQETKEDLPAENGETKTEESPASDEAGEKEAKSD

Target	log2 fold change [1]	log2 fold change [2]	log2 fold change [3]	log2 fold change [4]	log2 fold change [5]
FNTB (UniProt P49356)	-0.034	0.401	-0.017	0.269	-0.044
FRA10AC1 isoform 3 (UniProt Q70Z53)	-0.03	0.005	0.055	0.069	0.073
HIC2 (UniProt Q96JB3)	0.163	-0.053	-0.048	0.205	0.078
HK2 (UniProt P52789)	-0.006	0.045	0.007	-0.025	-0.016
HIP1 (UniProt O00291)	0.137	-0.009	0.106	0.019	0.045
FMC1 (UniProt Q96HJ9)	0.009	0.06	0.044	0	-0.002
GCC2 (UniProt Q8IWJ2)	-0.027	-0.116	0.004	0.066	-0.059
GSTP1 (UniProt P09211)	-0.013	0.039	0.005	-0.013	-0.016
FBXO42 (UniProt Q6P3S6)	-0.022	0.017	0.094	0.141	0.077
GTF2A1 (UniProt P52655)	0.04	-0.021	-0.01	-0.004	-0.006
HMGCR isoform 3 (UniProt P04035)	-0.011	0.034	0.045	0.111	0.043
GNAI3 (UniProt P08754)	-0.005	0.019	0.011	-0.154	-0.032
HEXB (UniProt P07686)	0.028	0.005	0.064	-0.008	0.016
GLB1 (UniProt P16278)	0.042	-0.065	0.011	-0.043	0.026
IFNGR1 (UniProt P15260)	0.106	0.105	0.028	0.046	0.03
HNRNPH2 (UniProt P55795)	-0.096	-0.037	0.097	-0.035	-0.003
FUT8 (UniProt Q9BYC5)	0	0.068	-0.06	-0.168	0.049
FBL (UniProt P22087)	0.095	-0.267	-0.126	0.18	0.074
GBA2 (UniProt Q9HCG7)	0.099	0.012	0.017	0.034	0.023
GTF3C4 (UniProt Q9UKN8)	0.027	0.065	0.143	0.02	0.025
GUK1 isoform 2 (UniProt Q16774)	-0.042	0.003	0.084	-0.021	0.031
GTF2B (UniProt Q00403)	-0.036	0.007	0.154	0.017	-0.002
FNTA (UniProt P49354)	-0.009	-0.024	0.02	0.04	-0.009
GIGYF2 (UniProt Q6Y7W6)	-0.006	0.057	0.057	0.012	-0.046
FDFT1 (UniProt P37268)	-0.064	0.319 (active)	0.089	0.109	-0.021
FUBP3 (UniProt Q96I24)	0.009	0.002	0.017	0.065	0.006
HDAC1 (UniProt Q13547)	0.004	0	-0.004	0.03	0.154

Target	log2 fold change [1]	log2 fold change [2]	log2 fold change [3]	log2 fold change [4]	log2 fold change [5]
HDAC10 (UniProt Q969S8)	-0.061	-0.028	0.07	0.12	-0.051
IFT74 (UniProt Q96LB3)	0.134	0.11	0.163	0.003	-0.069
HNRNPC isoform 2 (UniProt P07910)	0.102	-0.441	-0.171	0.07	0.139
GTF2E1 (UniProt P29083)	-0.086	0.089	0.136	-0.052	0.034
GEMIN6 (UniProt Q8WXD5)	0.027	-0.111	-0.053	-0.113	-0.063
GABARAPL2 (UniProt P60520)	0.037	0.035	0.039	-0.038	-0.055
HEXA (UniProt P06865)	0.042	-0.004	0.052	-0.018	0.024
HHEX (UniProt Q03014)	0.054	0.187	0.469	0.026	0.516
GEMIN5 (UniProt Q8TEQ6)	-0.004	-0.019	0.022	0.021	0.005
GLS (UniProt O94925)	-0.022	0.114	0.138	0.013	0.082
HBZ (UniProt P02008)	0.047	0.191	0.091	-0.132	-0.009
GPX4 (UniProt P36969)	0.029	0.001	0.017	-0.064	0.028
ICAM1 (UniProt P05362)	-0.005	0.021	0.049	0.012	0.031
GGT7 (UniProt Q9UJ14)	0.028	-0.055	-0.069	0.026	0.032
GNPAT (UniProt O15228)	-0.034	0.043	0.07	-0.01	-0.036
GABPA (UniProt Q06546)	-0.001	0.005	0.149	-0.01	-0.041
FEN1 (UniProt P39748)	-0.198	0.097	0.157	-0.009	-0.043
HADHB (UniProt P55084)	-0.238	0.235	0.2	0.363	-0.085
FASTKD1 (UniProt Q53R41)	-0.038	0.151	0.013	0.204	0.07
FBXO9 (UniProt Q9UK97)	-0.011	0.23	0.016	0.161	0.07
GLUD1 (UniProt P00367)	0.046	0.065	-0.004	0.071	-0.03
HMGN1 (UniProt P05114)	0.042	-0.023	-0.119	0.027	0.048
FARS2 (UniProt O95363)	-0.021	0.022	0.006	0.069	-0.018
HDAC2 (UniProt Q92769)	0.022	0.042	0.08	-0.002	0.111
GALNT2 (UniProt Q10471)	0.008	0.057	0.001	0.007	-0.004
GLA (UniProt P06280)	0.019	-0.019	-0.01	0.007	0.017
GTPBP6 (UniProt O43824)	0.038	0.007	0.012	-0.062	-0.034
